In all, about 370,000 compounds went through this assay and about 3,000 (0.81%) were called active. The list comes from a sample in which actives are over-represented; it also holds similar structures and randomly drawn compounds. Values without a mark were called inactive.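 The calls were made as follows: active = activity above about 14% (limit read from the data; passing the limit was not always enough); inactive = the rest.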

The values that follow come from PubChem BioAssay AID1259318 (Sanford-Burnham Center for Chemical Genomics, 2017).

The target in this test is Nuclear receptor subfamily 1 group D member 1 (Homo sapiens) (UniProt P20393). Briefly: Rev-erbα–DNA interaction modulation – biochemical, FITC-DNA, fluorescence polarization, uHTS, primary screen (AID 1259318).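 Also: 0% = DMSO wells with 35 nM protein and 100% = DMSO wells with 750 nM protein.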 The conditions noted are these: Rev-erbα–FITC-DNA binding, 90 min, at 10 µM, stronger effect = higher value. Background: Polarisation of emitted light reports the rotation of a fluorescent probe.
Nuclear receptor subfamily 1 group D member 1 (Homo sapiens), sequence (P20393 whole entry, looked up): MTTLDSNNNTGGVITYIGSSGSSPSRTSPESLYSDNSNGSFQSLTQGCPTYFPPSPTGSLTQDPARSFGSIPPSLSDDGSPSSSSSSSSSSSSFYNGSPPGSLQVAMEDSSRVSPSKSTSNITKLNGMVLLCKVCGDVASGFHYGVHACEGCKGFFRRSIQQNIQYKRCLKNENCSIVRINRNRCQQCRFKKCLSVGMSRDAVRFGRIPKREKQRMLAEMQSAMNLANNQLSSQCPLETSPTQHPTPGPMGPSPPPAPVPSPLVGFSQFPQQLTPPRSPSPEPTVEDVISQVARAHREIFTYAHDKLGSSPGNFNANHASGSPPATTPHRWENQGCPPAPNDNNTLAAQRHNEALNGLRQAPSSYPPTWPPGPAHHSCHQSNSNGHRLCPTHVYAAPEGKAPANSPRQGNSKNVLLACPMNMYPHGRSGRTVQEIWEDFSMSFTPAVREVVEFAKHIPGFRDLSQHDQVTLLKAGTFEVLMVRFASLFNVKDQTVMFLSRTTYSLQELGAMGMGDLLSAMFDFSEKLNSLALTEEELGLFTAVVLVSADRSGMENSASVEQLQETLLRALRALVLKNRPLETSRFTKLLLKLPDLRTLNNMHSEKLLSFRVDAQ
For `CCCc1nnc(NC(=O)CCC(=O)N2CCN(S(=O)(=O)c3ccc(OC)cc3)CC2)s1`, the activity was -2.83%.
Regarding `COc1ccc(NC(=O)CSc2ncnc3[nH]ncc23)cc1`, the activity is -0.29%.
With `Cc1sc2ncnc(N3CCC(C(=O)Nc4nc5ccc(Cl)cc5s4)CC3)c2c1C` the figure was 42.2% (active); with `COC(=O)[C@]1(C)N[C@H](CN(C)C(=O)c2ccc(C(C)(C)C)cc2)[C@@H]2C(=O)N(C)C(=O)[C@@H]21`, -0.45%.
As for `CCOC(=O)c1ccc(NC(=S)Nc2cc(C)cc(C)n2)cc1`, the activity is 25.7% (active).
The same measure for `CCOC(=O)c1c(C)oc2cc(Br)c(OCC(N)=O)cc12`: 27.8% (active).
On to `COC(=O)CSc1nc2c(c(C3CC=CCC3)c1C#N)CCC2` (stereo unspecified), for which the activity was 0.02%.
With `C=C(C)C(=O)O[C@H]1C/C(C)=C\C(=O)/C=C(\C)[C@H](O)[C@@H]2OC(=O)C(=C)[C@@H]21` the figure was -13.3%; with `Cc1ccc(C2=Nc3c(ccc4ccccc34)C(c3ccncc3)=NN2)cc1`, 3.5%; with `CCN(CC)S(=O)(=O)c1ccc(C(=O)N2CCN(C3=NS(=O)(=O)c4ccccc43)CC2)cc1`, -1.88%.
For the compound `C/C(Cc1ccccc1)=N\NC(=O)CNC(=O)c1cccc(Br)c1`, the activity is -0.21%.
As to `Cc1cc(C)c(/C=C2\C(=O)Nc3ccccc32)[nH]1`, the activity is 22.7% (active).
For `O=C1Cc2ccccc2Sc2ccc(Cl)cc21`, the activity was 15.6% (active).
`CC(=O)C1(C(=O)Nc2nccs2)CC(c2ccccc2C(F)(F)F)=NO1` (stereo unspecified): the activity is 2.17%.
The same measure for `COc1ccc(C(=O)NCC2CCCCC2)cc1S(=O)(=O)N1CCCC1`: 3.18%.
The same measure for `COc1ccc(N2CCN(CCNS(=O)(=O)c3ccc(C(C)(C)C)cc3)CC2)cc1`: 5.09%.
With `Cc1cc(=O)oc(C)c1C(=O)N1CCCCC1` the figure was 20.1% (active); with `Fc1ccc(-c2ccc(-c3nn4c(-c5ccco5)nnc4s3)o2)cc1`, -8.14%.
Take `CCN1CCN(C(=O)Cn2nc(C)n3c(cc4c(OC)cccc43)c2=O)CC1`: the activity is -9.03%.
The same measure for `CCc1c(-c2ccccc2)nc(N)c(C#N)c1-c1cccs1`: 12%.
`COCCN1C2=C(COC(C)(C)C2)C(=S)NC1c1ccccc1` (stereo unspecified): the activity is 1.37%.
The same measure for `COc1ccc(-n2c(COc3ccc(C)cc3)nnc2SCC(=O)Nc2ccc(Oc3ccccc3)cc2)cc1`: -3.25%.
The same measure for `C=CCOc1cccc(CNn2cn[nH]c2=S)c1`: -6%.
With `COc1ccc(Cl)cc1-n1c(C)cc(C(=O)OCC(=O)N2CC(=O)Nc3ccccc32)c1C` the figure was -0.59%; with `COc1ccc(-c2nnc3n2CCCCC3)cc1`, -6.25%; with `CC1(C)OC[C@@H](COC(=O)CCc2ccc(OC[C@@H](O)CNCCNC(=O)N3CCOCC3)cc2)O1`, 0.02%.
With `CCOC(=O)c1cc(-c2nnc(-c3cc(OC)c(OC)c(OC)c3)o2)c(C)nc1C`, the activity was 9.45%.
As for `COc1ccc(-n2nc3c(N4CCC(C(=O)NCc5ccccc5)CC4)nnc(C)c3c2C)cc1`, the activity is 54.2% (active).
With `Cc1ccc(C)c2c1cc(C)c1nnc(SCC(=O)Nc3cccc(C(=O)O)c3)n12` the figure was -2.26%; with `Cn1c(-c2sccc2OCc2cccc(C(F)(F)F)c2)n[nH]c1=S`, -0.5%.
As for `Cc1cc(C(F)(F)F)nc(SCC(=O)Nc2nccs2)n1`, the activity is -6.74%.
Take `COc1ccccc1CCNC(=O)C1CCN(c2nc(C)cc(C)n2)CC1`: the activity was 2.47%.
Consider `COc1ccc(CN2[C@@H](CC(=O)O)c3cc(F)ccc3S2(=O)=O)cc1`, for which the activity was 1.62%.
With `C=CCNC(=O)c1ccc2c3n(nc2c1)-c1ccc(C)cc1CO3`, the activity was 0.44%.
The same measure for `O=C(c1cccc(C(F)(F)F)c1)N1CC[C@H]2[C@H](CCCN2Cc2cc(F)cc(F)c2)C1`: 0.92%; for `Cc1ccc(NS(=O)(=O)c2ccc3c(c2)NC(=O)CO3)cc1`: 1.74%.
With `COc1ccc(C2(C#N)CCC(C(=O)O)CC2)cc1OC1CCCC1` (stereo unspecified) the figure was -2.5%; with `Nn1c(SCC(=O)Nc2cccc3ccccc23)nnc1-c1cc(-c2ccc(F)cc2)n[nH]1`, 0.84%.
With `O=C(NCc1ccco1)C1CCCN(S(=O)(=O)c2ccc(Cl)s2)C1` (stereo unspecified) the figure was -2.05%; with `Cc1ccn2c(=O)nc(SCC(=O)NCc3ccc(F)cc3)nc2c1`, 10.3%.
In the case of `Cc1cc(C(C)(C)C)n2nc(C)c(-c3ccccc3)c2n1`, the activity is 31.7% (active).
With `CC(C)CCSc1ncnc2c1oc1nc3c(cc12)COC(C)(C)C3` the figure was 0.04%; with `Clc1ccc2nc(CSc3ccccc3)cn2c1`, 6.58%.
With `CCCn1c(SCC(=O)Nc2cccc(C(=O)OCC)c2)nnc1-c1ccoc1C`, the activity was -3.66%.
In the case of `CCN(CC)CCCC(C)Nc1ccnc2cc(Cl)ccc12` (stereo unspecified), the activity was -0.22%.
Regarding `CC(=O)Nc1ccc(S(=O)(=O)N2CCN(S(=O)(=O)c3cccs3)CC2)cc1`, the activity was -1.45%.
